TrxR1 inh – qHTS Assay for Inhibitors of Mammalian Selenoprotein Thioredoxin Reductase 1 (TrxR1): qHTS; AID 588453, 2011; Thioredoxin reductase 1, cytoplasmic (Rattus norvegicus), O89049; Potency, µM (titrated, usually from 114 µM), for inactives: at the top dose activity change, negative = inhibition, most hits filed as inhibitors; 390,000 tested, 1% active; recombinant rTrxR1, NADPH fluorescence consumption, selenite substrate; further: on the % scale 0 is the no-effect control and ±100 the full control effect; nearly all actives have a fitted effect of over 65% in size
Target sequence (O89049 whole entry, looked up): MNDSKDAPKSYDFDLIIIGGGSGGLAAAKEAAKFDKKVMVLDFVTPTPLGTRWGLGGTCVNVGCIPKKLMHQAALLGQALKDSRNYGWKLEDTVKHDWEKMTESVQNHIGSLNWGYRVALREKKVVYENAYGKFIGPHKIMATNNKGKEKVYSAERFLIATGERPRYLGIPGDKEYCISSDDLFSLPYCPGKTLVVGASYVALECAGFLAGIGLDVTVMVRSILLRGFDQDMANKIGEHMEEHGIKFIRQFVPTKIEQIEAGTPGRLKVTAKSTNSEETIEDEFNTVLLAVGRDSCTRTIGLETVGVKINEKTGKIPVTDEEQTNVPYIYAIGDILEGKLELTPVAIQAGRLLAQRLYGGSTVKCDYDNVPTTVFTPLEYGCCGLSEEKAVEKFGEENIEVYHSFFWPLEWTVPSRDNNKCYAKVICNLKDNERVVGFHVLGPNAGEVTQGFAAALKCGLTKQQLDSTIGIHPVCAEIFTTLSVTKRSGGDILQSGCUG
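Rat TrxR1 (90 nM in the dispensed reagent) was pre-reduced with 400 uM NADPH for 5 min at room temperature, then incubated with compound for 15 min. After 400 uM selenite was added, NADPH fluorescence (Ex 340/Em 450 nm) was followed for 8 min.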
Mito fusion yeast – qHTS Assay for Small Molecule Inhibitors of Mitochondrial Division or Activators of Mitochondrial Fusion. 320,000 tested, 0.23% active. Potency, µM (titrated, usually from 46.1 µM), without a hit: at the top dose growth rescue (activation), usual class: activators. S. cerevisiae fusion-defective mutant growth rescue, CellTiterGlo 48 h; further: % of control where 0% means no effect; nearly all actives have a fitted effect of over 45% in size
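Luminescent cell viability in 1536-well qHTS format served as the measure of rescued growth in ts fusion-mutant S. cerevisiae cultured on non-fermentable YPEG for 48 hours at 37C.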
TrxR1 substrate – qHTS Assay for Substrates of Mammalian Selenoprotein Thioredoxin Reductase 1 (TrxR1): qHTS; Thioredoxin reductase 1, cytoplasmic (Rattus norvegicus), O89049; purified TrxR1 substrate turnover, NADPH consumption readout; Potency, µM (series often up to 114 µM), for inactives: at the top dose activity change, negative = substrate turnover; 390,000 tested, 0.01% active; AID 588456, 2011; further: on the % scale 0 is the no-effect control and ±100 the full control effect; nearly all actives have a fitted effect of over 50% in size
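Rat TrxR1, dispensed at 90 nM, was prereduced with 400 uM NADPH (final) for 5 min at ~22 deg C, then incubated with compound 15 min before 400 uM selenite. A first-read NADPH fluorescence drop versus no-compound background flagged substrates.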
A549 tox – Nrf2 qHTS screen for inhibitors: counterscreen for cytotoxicity; Potency, µM (series often up to 46 µM), for inactives: at the top dose activity change, negative = cytotoxicity, most hits filed as inhibitors; 390,000 tested, 0.16% active; AID 504648, 2011; A549 ARE-Fluc cells, CellTiter-Fluor viability, 18-24 h; further: on the % scale 0 is the no-effect control and ±100 the full control effect
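Cytotoxicity counterscreen: CellTiter-Fluor fluorescence was measured in A549 ARE_Fluc cells after 18-24 h of compound exposure in a concentration series. The subsequent BugLite luminescent read reports ARE-luciferase activity.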
mIDH1 inhibitor – qHTS for Inhibitors of mutant isocitrate dehydrogenase 1 (IDH1): qHTS; Isocitrate dehydrogenase [NADP] cytoplasmic (Homo sapiens), O75874; Potency, µM (highest dose often 76.6 µM), for inactives: at the highest dose activity change, negative = inhibition, usual class: inhibitors; 390,000 tested, 0.093% active; IDH1-R132H enzyme, NADPH consumption, diaphorase/resazurin fluorescence; further: on the % scale 0 is the no-effect control and ±100 the full control effect; nearly all actives have a fitted effect of over 65% in size
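IDH1-R132H (0.5 ug/mL) preincubated 30 min with compound, then NADPH (0.016 mM) and alpha-KG (2 mM) added; 80 min at RT, pH 7.5. Remaining NADPH coupled via diaphorase/resazurin to fluorescence (540/590 nm); concentration-response curves normalized to no-enzyme control.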
Nrf2 block – Nrf2 qHTS screen for inhibitors; 360,000 tested, 2.1% active; AID 504444, 2011; A549 ARE-Fluc reporter, luciferase luminescence, 18-24 h; Potency, µM (series often up to 46 µM), for inactives: top-dose activity change, negative = inhibition, hits mostly inhibitors; further: on the % scale 0 is the no-effect control and ±100 the full control effect; nearly all actives have a fitted effect of over 60% in size
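In this cell-based qHTS, ARE-driven firefly luciferase in A549 cells reports Nrf2 activity; the luminescent signal after BugLite lysis is the measured value, with a prior CellTiter-Fluor read for cell health.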
* hit, by the source's call; u = inconclusive; x = no result given; [ ] = another dose, or the depositor's remark. Rows were chosen to be rich in hits. Some 3.1% of all compounds tested hit in one or more screens of this group. The call rests on the fitted dose curve; in most records, active means well fitted curve in the direction sought with a large enough effect; inconclusive means small, poorly fitted or top-dose-only effect, or another doubt; inactive means no such curve, though single readings can be large; an effect the other way counts as inactive or inconclusive. Potency means the concentration at half of the fitted maximal effect.

SMILES | TrxR1 inh | Mito fusion yeast | TrxR1 substrate | A549 tox | mIDH1 inhibitor | Nrf2 block
Cc1ccc(C)c2[nH]c(=O)c(CN(Cc3ccco3)C(=O)Nc3ccccc3)cc12 | 17% | 14µM* | 3% | -13% | 2% | u
CC(=O)C1=C(S(=O)(=O)c2ccc(C)cc2)CS(=O)(=O)C1 | 1.3µM* | 1% | -1% | 1% | 6% | 7%
CC(Oc1ccc(Cl)cc1Cl)c1nc(-c2ccc(NC(=O)c3ccncc3)cc2)no1 (centres undefined) | 17% | u | 7% | -1% | 5% | 10µM*
CCC1CCCCN1S(=O)(=O)c1ccc(N2CCCCS2(=O)=O)cc1 (centres undefined) | 21%[57.1 µM] | x | 2%[57.1 µM] | -9% | 1% | x
CC(C)[C@H](NC(=O)c1ccccc1Cl)C(=O)Nc1nc(-c2ccccn2)cs1 | 10% | -9% | 5%[57.1 µM] | -27% | -1% | 15µM*
CCC(C)NC(=O)Cn1c(=O)n(Cc2ccc(C(=O)NCc3ccc(C)cc3)cc2)c(=O)c2ccccc21 (centres undefined) | 3% | x | -2% | -17% | -4% | u
CCOc1c(Cl)cc(C(=O)N(Cc2ccc(N(C)C)cc2)Cc2ccco2)cc1Cl | 13% | x | -2% | 7% | x | -28%
Nc1ccccc1C(=O)/C=C/c1ccc2c(c1)OCO2 | 17% | -1% | -1% | 3% | -2%[38.3 µM] | u
Cc1oc(-c2ccccc2)nc1Cn1cccc1C1=NC(c2ccccc2)CO1 (centres undefined) | 39%[57.1 µM] | -3% | -4% | -9% | 1% | 21µM*
CCOc1ccc(-c2cc3nc(C4CCN(C(=O)OC(C)(C)C)CC4)c(C(=O)Nc4cccc(Cl)c4C)cn3n2)cc1 | 39% | x | 67% | -6% | 11% | 23%
COc1ccc(S(=O)(=O)NCc2cccn2Cc2cc(C)ccc2C)cc1OC | 4%[57.1 µM] | x | 3%[57.1 µM] | -8% | -12% | x
O=C(NCC(c1ccco1)S(=O)(=O)c1cccs1)c1ccc(F)c(F)c1 (centres undefined) | 8%[57.1 µM] | x | 6%[57.1 µM] | -4% | 5% | x
O=C(COc1cccc2ccccc12)N1CCN(c2ccccc2)CC1 | 0%[57.1 µM] | 29% | 1%[57.1 µM] | 2% | 1% | x
Cc1ccc(CNC(=O)CSc2nc3c(sc4ccccc43)c(=O)n2CCCC(=O)NCCO)cc1 | 29% | x | 10% | -1% | -12% | 10%
O=C(COC(=O)c1cc([N+](=O)[O-])ccc1N1CCOCC1)c1ccc(Br)cc1 | -15% | 3% | -9% | u | -1% | 26µM*
CCOc1ccc(-c2cc3nc(C4CCN(C(=O)OC(C)(C)C)CC4)c(C(=O)Nc4c(C)cccc4C)cn3n2)cc1 | 28% | x | 57% | -3% | -7% | 15%
Cc1ccc(CNC(=O)C2CCCN(S(=O)(=O)c3ccc4c(ccn4C)c3)C2)cc1 (centres undefined) | 11%[57.1 µM] | x | 0%[57.1 µM] | 2% | -16% | x
O=C(Nc1ccccc1)c1ccc(S(=O)(=O)N2CCOCC2)cc1 | 6% | 2% | -4% | 7% | 5% | u
CCC(=O)N1CCc2cc(Br)cc(S(=O)(=O)N3CCCC(C(=O)Nc4cc(C)ccc4OC)C3)c21 (centres undefined) | 89µM* | x | 0% | 0% | 4% | 8%
c1ccc2[nH]c3cc4ncnc4cc3nc2c1 | -12% | 23% | -9% | u | 0% | 5.8µM*
CCCCn1c2c(c(=N)c3ccccc31)CCC2 | -5%[57.1 µM] | -5% | 4%[57.1 µM] | 5% | 11% | -25%
COc1ccc(S(=O)(=O)N(CC(=O)NCc2ccccn2)c2ccc(Cl)cc2)cc1 | 4% | 4% | -4% | 3% | -1% | 0%
O=C(NCCCCc1ccccc1)c1nn(-c2ccccc2)nc1CO | 32% | x | 6% | -7% | 5% | 23µM*
O=C(Nc1ccc(S(=O)(=O)N2CCc3ccccc32)cc1)c1ccco1 | u | 6% | -1% | 0%[1.84 µM] | -3% | 23µM*
CN=c1nc(-c2ccccc2)n(-c2ccccc2)s1 | u | u | 9%[57.1 µM] | -7% | -8% | u
SMILES | TrxR1 inh | Mito fusion yeast | TrxR1 substrate | A549 tox | mIDH1 inhibitor | Nrf2 block
COc1ccc(-c2ccc3ncnc(N(C)Cc4csc(C)n4)c3c2)cc1OC | x | x | x | -15% | x | 3.7µM*
COc1ccc(C(=O)Nc2ccc3c(c2)CCCN3C(=O)c2cccs2)c(OC)c1 | 28% | 1% | 34% | -4% | 4% | -1%
CC(=O)[C@@]1(O)CC[C@H]2[C@@H]3CCC4=CC(=O)CC[C@]4(C)[C@H]3[C@@H](O)C[C@@]21C | -6% | 0% | 0% | -1% | -7% | u
COc1ccccc1C(C(=O)NC1CCCC1)N(C(=O)c1csnn1)C1CC1 (centres undefined) | 5%[57.1 µM] | 3.2µM* | -2% | -22% | 1% | -4%
CC(C)(C)OC(=O)NCc1nnc(-c2nc3ccccc3[nH]2)o1 | x | x | x | -4% | x | 14%
O=c1[nH]c(=O)n(-c2ccccc2)c2c1C(C(F)(F)F)(C(F)(F)F)N=C(CCC1CCCCC1)N2 | -15% | -2% | -5% | u | 0% | 18µM*
CC(=O)Nc1cccc(NC(=S)Nc2cccc(Cl)c2Cl)c1 | 32µM* | -1% | 0%[57.1 µM] | 4% | 4% | -11%
Cc1ccc(-n2cc(-c3ccccc3)c3c(NC4CCCC4)ncnc32)cc1 | 18%[57.1 µM] | x | 6%[57.1 µM] | 0% | -6% | x
COc1ccc(NC(=O)CN2CCCN(S(=O)(=O)c3ccc(Br)cc3)CC2)c(OC)c1 | 35%[11.4 µM] | x | -1% | 18µM* | 19% | 21µM*
CCn1ccc2c(OCC(=O)NCc3ccc(C)cc3)cccc2c1=O | 18%[57.1 µM] | x | 8%[57.1 µM] | -11% | -1% | x
Cc1ccc(OCc2nnc(SCc3ccc(C#N)cc3)n2-c2ccc(C)cc2)cc1 | 5%[57.1 µM] | 18% | -5%[57.1 µM] | u | 0% | 18µM*
CCCOC(=O)N1CCN(/[N+]([O-])=N/Oc2ccc([N+](=O)[O-])cc2[N+](=O)[O-])CC1 | 11µM* | x | -11% | u | x | -1%
Cn1c(=O)c2c(SCC(=O)N3CCOCC3)nc(CC(C)(C)C)nc2n(C)c1=O | x | -1% | x | x | x | x

High-throughput results as filed in PubChem.
